# Measles CPE = protection of cells from measles virus; Measles virus-infected cells, CPE protection, absorbance; protection (pct of control), % at 4 µM; 140,000 compounds, 1.5% hits; AID 841; in the data active = protection mostly above about 24%, no sharp cut-off; inactive = mostly below about 26%
# CYP2C9 activ = activators of human CYP2C9; activation factor at 5 µM; 96,000 compounds, 1.4% hits; recombinant CYP2C9, luciferin-H conversion, luminescence; hits give high values; factor 1 = untreated enzyme, 0 = blocked; P11712; AID 1024;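 active = activation factor of 2 or more for CYP2C9 at a 5 µM dose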;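 also: 0 = sulfaphenazole-blocked wells and 1 = vehicle-only wells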
# CYP2C19 inhib = inhibitors of human CYP2C19. 96,000 compounds, 21% hits. inhibition, % at 5 µM. AID 778. CYP2C19 Supersomes, luciferin-H EGE luminescence, 30 min. P33261;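 active = CYP2C19 inhibition above a set limit at 5 µM in the primary screen, cut at about 50% in these data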;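 also: plate controls were negative control wells for no effect and 2.5 mM tranylcypromine positive control for full effect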
# Target sequence (P33261 whole entry, looked up): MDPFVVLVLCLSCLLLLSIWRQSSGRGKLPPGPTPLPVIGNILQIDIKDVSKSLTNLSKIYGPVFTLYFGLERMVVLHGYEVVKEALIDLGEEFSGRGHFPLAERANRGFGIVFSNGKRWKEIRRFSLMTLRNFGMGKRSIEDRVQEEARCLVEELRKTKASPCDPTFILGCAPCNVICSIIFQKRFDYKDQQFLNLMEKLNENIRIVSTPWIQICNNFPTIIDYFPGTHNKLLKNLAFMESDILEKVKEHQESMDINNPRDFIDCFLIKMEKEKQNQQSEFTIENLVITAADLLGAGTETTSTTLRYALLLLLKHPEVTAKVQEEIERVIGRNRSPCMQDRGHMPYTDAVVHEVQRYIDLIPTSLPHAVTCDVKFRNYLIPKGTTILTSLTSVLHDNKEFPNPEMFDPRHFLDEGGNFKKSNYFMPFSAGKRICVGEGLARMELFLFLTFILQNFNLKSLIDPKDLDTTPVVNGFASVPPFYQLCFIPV
# CYP2C19 activ = increases human CYP2C19 enzyme activity; AID 1025; recombinant CYP2C19, luciferin-H EGE luminescence; hits give high values; 0 = fully inhibited enzyme, 1 = untreated enzyme; P33261; activation factor at 5 µM; 96,000 tested, under 10 active;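 active = activation factor of at least 2 at 5 µM in the primary screen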;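 also: 0 = wells with 2.5 mM tranylcypromine and 1 = vehicle-only wells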
# CYP2C9 inh = inhibitors of human CYP2C9; P11712; CYP2C9 Supersomes, luciferin-H conversion, luminescence; 96,000 compounds, 20% hits; inhibition, % at 5 µM;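 active = blocking of liver enzyme CYP2C9 beyond about 50% at 5 µM, limit read from the data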
# The depositor's hits bear a star; nt = no result given. Only some compounds are listed: those with a hit (about 22% of all), similar ones and a draw of the others.
SMILES,Measles CPE,CYP2C9 activ,CYP2C19 inhib,CYP2C19 activ,CYP2C9 inh
O=c1oc2cc(OCc3nn[nH]n3)ccc2c2c1CCCC2,10,0,95*,0.1,96*
N#CC1=C2SCC(O)(c3ccccc3)N2C(=O)CC1c1ccccc1F (configuration not stated),6,0,100*,0,99*
CCOC(=O)C1CCN(S(=O)(=O)c2cccc(-c3cn4ccccc4n3)c2)CC1,5,0.6,32,0.7,38
CCOc1ccc(OCC)c(NC(=O)c2[nH]c(C)c(C(C)=O)c2C)c1,15,0.7,38,0.6,30
O=C(c1cc(Cl)ccc1Cl)N1CCN(c2ccccn2)CC1,8,0.1,94*,0.1,92*
COc1ccc2oc(C(F)(F)C(F)F)cc(=O)c2c1,12,0.7,54*,0.5,33
COc1ccc2c(CSc3nc4nc(C)cc(C)n4n3)cc(=O)oc2c1,4,0.2,72*,0.3,85*
CCOc1cc(C(=O)N2CCN(c3ccccc3)CC2)cc(OCC)c1OCC,6,1.2,16,0.8,-17
CC(C)=NN/C(N)=N/C(=S)Nc1ccc(C)cc1,16,nt,nt,nt,nt
CC1=C(C(=O)OCc2ccccc2)C(/C=C/c2ccccc2)NC(=S)N1 (configuration not stated),3,nt,nt,nt,nt
CC(Oc1ccccc1)C(=O)Nc1ccc(S(=O)(=O)NCC2CCCO2)cc1 (configuration not stated),18,0.6,-12,1.1,45
CC(=O)N/C(=C\c1ccc(F)cc1)C(=O)NC(Cc1c[nH]c2ccccc12)C(=O)O (configuration not stated),15,nt,nt,nt,nt
Nc1ccc(Cl)cc1/C(=N/O)c1ccccc1,7,0.4,78*,0.2,56*
C=CCn1c(Cc2csc(N)n2)nnc1SCc1ccc(C(=O)OC)cc1,5,0.3,94*,0.1,73*
COc1ccc(S(=O)(=O)N2CC(C)N(S(=O)(=O)c3ccc(OC)cc3)CC2C)cc1 (configuration not stated),nt,1,30,0.7,0
C/C=C/c1ccc(OCCn2cncn2)c(OC)c1,28,0.6,65*,0.4,40
COc1cc2c(cc1OC)CN(C(=O)C(C)(C)C)CC2,3,1,40,0.6,2
Nc1nnc(COc2ccccc2)s1,6,nt,nt,nt,nt
CC(C)C(NC(=O)CSc1ccc(Cl)cc1)C(C)C,6,0.3,100*,0,66*
Cc1ccc(C)c(NC(=S)NCc2ccc3c(c2)OCO3)c1,5,0.9,56*,0.4,7
CCOC(=O)CSC1=C(C#N)C(c2ccc(C)s2)CC(=O)N1 (configuration not stated),19,0,72*,0.3,96*
COC(=O)Cn1c(=NC(=O)C2COc3ccccc3O2)sc2cc(S(N)(=O)=O)ccc21 (configuration not stated),4,nt,nt,nt,nt
CCCOc1ccc(NC(=O)CC2C(=O)N(Cc3ccccc3)C(=S)N2Cc2cccs2)cc1 (configuration not stated),10,nt,nt,nt,nt
Cc1cccc2cc(C(c3nnnn3C(C)(C)C)N(Cc3ccco3)CC3CCCO3)c(=O)[nH]c12 (configuration not stated),16,0.4,24,0.8,56*
CCc1nnc(NC(=O)CSc2nnc(-c3c[nH]c4ccccc34)n2CCOC)s1,13,0.6,15,0.9,39
SMILES,Measles CPE,CYP2C9 activ,CYP2C19 inhib,CYP2C19 activ,CYP2C9 inh
COc1ccc2c(C(=O)CN3CC(C)OC(C)C3)c[nH]c2c1 (configuration not stated),7,0.8,53*,0.5,21
CCOC(=O)C1CCN(Cc2nc3ccccc3c(=O)n2-c2ccc(F)cc2)CC1,3,0.3,13,0.9,68*
COc1ccc(CN(Cc2ccc(OC)cc2)S(=O)(=O)c2ccc(-n3cnnn3)c(C)c2)cc1,7,nt,nt,nt,nt
Nc1ccc(Sc2cc(Cl)nc(N)n2)cc1,3,0.3,53*,0.5,74*
COc1ccc(S(=O)(=O)Cc2ccc(C(=O)N3CCOCC3)o2)cc1,1,1,-11,1.1,-2
O=C(Nc1ccccc1N1CCCC1)c1ccc2c(c1)OCO2,1,0.5,71*,0.3,53*
Cc1cc(C)c(S(=O)(=O)N(CC(=O)O)C2CCCCC2)c(C)c1,8,0.8,6,0.9,25
Cc1cc(C)nc(SCC2COc3ccccc3O2)n1 (configuration not stated),2,0.8,47,0.5,17
Cc1ccc(S(=O)(=O)Nc2ccc(NC(=O)CN3CCCCC3)cc2)cc1,4,0.3,3,1,72*
CCOC(=O)c1ccccc1NC(=O)c1ccccc1NS(C)(=O)=O,28,0.3,55*,0.4,74*
O=C(O)c1cccc2c1C(=O)N(Cc1ccncc1)C2,72*,0.9,-2,1,6
COc1cc(NC(=O)c2ccc(Br)o2)c(C(=O)O)cc1OC,3,1.1,-15,1.1,-6
CCN(CC)S(=O)(=O)c1ccc(C)c(NC(=O)CN(C)C)c1,1,nt,nt,nt,nt
CCOc1c(Br)cc(C(N)=O)cc1OCc1ccccc1,10,nt,nt,nt,nt
CCc1nc(SCC(=O)Nc2ccccc2C(=O)OC)n[nH]1,13,1.6,36,0.6,-59
Cc1ccc(/C=c2/sc3n(c2=O)CCCN=3)o1,6,nt,nt,nt,nt
CCc1ccc(N(CC(=O)O)S(=O)(=O)c2c(C)noc2C)cc1,5,0.7,-2,1,25
O=C(CN1CCN(c2ccccn2)CC1)Nc1cc(C(F)(F)F)ccc1Cl,1,0.3,26,0.7,74*
CCOC(=O)CSC1=C(C#N)C(c2ccccc2OC)CC(=O)N1 (configuration not stated),17,0.8,64*,0.4,15
COc1cccc(C(=O)N/N=C2\SCC(=O)N2Cc2ccc3c(c2)OCO3)c1,2,0.1,34,0.7,88*
CC1(C)Cc2cccc(OCC(=O)N3CCN(c4ccccc4)CC3)c2O1,6,nt,nt,nt,nt
O=C(Cn1ncc2ccccc21)N1CCc2ccccc21,45*,0.6,31,0.7,43
c1ccc(C2(CNc3ccccn3)CCCC2)cc1,1,0.6,55*,0.5,44
CCOC(=O)c1c(NC(=O)c2ccco2)sc(C(=O)N2CCCC2)c1C,4,0.4,44,0.6,56*
Cc1ccccc1NC(=O)c1cnc2ccccn2c1=O,4,1,20,0.8,5
SMILES,Measles CPE,CYP2C9 activ,CYP2C19 inhib,CYP2C19 activ,CYP2C9 inh
COc1cc(NC(=O)c2cc(C(C)C)on2)c(OC)cc1Cl,0,0.9,10,0.9,7
CC(C)NC(=O)c1ccc(C2SCC(=O)N2Cc2ccccc2)cc1 (configuration not stated),9,nt,nt,nt,nt
Fc1ccc(-c2[nH]ncc2-c2nnnn2-c2ccccc2)c(F)c1,5,0.5,91*,0.1,51*
Cc1onc(-c2ccccc2Cl)c1C(=O)Nc1ccc(S(=O)(=O)NCC2CCCO2)cc1 (configuration not stated),4,0.3,29,0.7,67*
Cc1c(C)n(CC(O)CN2C(=O)c3ccccc3S2(=O)=O)c2ccccc12 (configuration not stated),14,0,98*,0,97*
Cc1cc(C)n(-c2ccc(C(=O)N3CCc4ccccc43)cc2)n1,7,2*,41,0.6,-103
COc1ccc(/C=N/n2c(SC)nnc(C(C)(C)C)c2=O)cc1OC,11,0.4,71*,0.3,57*
CSc1ncccc1C(=O)OCC(=O)c1cc2ccccc2o1,1,1.4,-13,1.1,-44
COc1ccc(NC(=O)CCC2COc3ccccc3O2)c(OC)c1 (configuration not stated),20,0.7,83*,0.2,26
